Assay [1] is described as follows: CEETOX_H295R_MTT_cell_viability: Viability Assessment in the CeeTox HT-H295R MTT Assay (AID 2283718; active = hit-call score of the fitted dose curve at least 0.9, where 1 is the maximum; inactive = score below 0.9;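 as to AC50: curve fitted both ways so AC50 may mark viability loss or gain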). Summed up:
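H295R cells prestimulated 48 h with 10 uM forskolin, then exposed 48 h to test chemical (0.1% DMSO final). Viability by MTT (0.5 mg/ml, 4 h, 37 C), absorbance 570/650 nm; percent change versus DMSO, bidirectional fit.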

Assay [2] in a line: Tanguay_ZF_120hpf_ActivityScore_legacy: (Legacy) Oregon State University Tanguay Lab 120 Hour Post-fertilization zebrafish Assay Score for Activity (AID 2283742).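 As to AC50: dechorionated Tropical 5D wild-type zebrafish embryos held singly per well; static exposure from 6 hpf until 120 hpf at 28 °C.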 An outline of the steps:
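In this whole-embryo screen, dechorionated zebrafish were exposed from 6 hpf until 120 hpf at 28C under a 0.64% DMSO vehicle. Developmental malformations and death were recorded by brightfield microscopy as binary endpoints.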

Assay [3] in a line: ACEA_AR_agonist_AUC_viability: ACEA Biosciences xCELLigence Real-Time Cell Analysis on Androgen Receptor Agonism for Viability (AID 2283775).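 As to AC50: viability read 80 hours after compound addition.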 An outline of the steps: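 22Rv1 cells; impedance growth kinetics; 8-pt 1:4 dilutions from 100 uM top final, ≤0.5% DMSO; n = 2; 80 h read; AUC viability, loss-of-signal vs DMSO.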
Assay [4] can be described thus: ACEA_AR_antagonist_AUC_viability: ACEA Biosciences xCELLigence Real-Time Cell Analysis on Androgen Receptor Antagonism for Viability (AID 2283776).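 Also: 22Rv1 human prostate cancer cells growing on impedance electrode plates; area under impedance growth curve at 80 h after dosing as viability; hits lower the growth signal relative to DMSO meaning cytotoxicity.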 An outline of the steps: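 Viability endpoint from label-free cell-index monitoring: 22Rv1 cultures treated with an eight-point 1:4 dilution series starting at 100 uM final, AUC at 80 h fitted against DMSO.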
Assay [5] addresses Luciferin 4-monooxygenase (Photinus pyralis) (UniProt P08659). Description: CCTE_Simmons_QuantiLum_inhib_2: CCTE's Firefly Luciferase Inhibition Assay, Simmons Lab (AID 2283767).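 As to AC50: potency for inhibitors that lower luciferase luminescence relative to DMSO.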 An outline of the steps:
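Eight test concentrations, 5 nM up to 87.5 uM final, preincubated 30min at 37C in the dark with purified luciferase (0.5% DMSO final). Detection reagent (150uM D-luciferin, 147uM dATP, 75uM CoA, pH 7.8) injected per well before kinetic luminescence read; three replicates.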

The test system of assay [6] is chicken Androgen Receptor (AR), gene 422165. As to the kind of experiment: ATG_chAR_XSP1: Attagene TRANS-FACTORIAL Multi-Species (XSP1) HepG2 Assay for chicken Androgen Receptor (AR) (AID 2283768). Summed up: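 Reporter mRNA read by RT-PCR with fluorescent labelling and capillary electrophoresis 24 h after chemical dosing of transiently transfected HepG2 cells. Chicken AR-Gal4 chimera, partially stimulated with 3 nM 6-alpha-fluorotestosterone; activity fitted upward relative to DMSO.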

Assay [7] relates to zebrafish Androgen Receptor (AR), gene 100005148. As to the kind of experiment: ATG_zfAR_XSP1: Attagene TRANS-FACTORIAL Multi-Species (XSP1) HepG2 Assay for zebrafish Androgen Receptor (AR) (AID 2283771). Summed up: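 Gain-of-signal versus DMSO was measured as reporter transcripts quantified by RT-PCR, fluorescent labelling and capillary electrophoresis after 24 h chemical exposure. The cells were HepG2 expressing a chimeric zebrafish AR-GAL4, co-stimulated with 3 nM 6-alpha-fluorotestosterone.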

Assay [8] addresses zebrafish Estrogen Receptor (ESR1), esr1 (gene 259252) (UniProt P57717). As to the kind of experiment: ATG_zfER1_XSP1: Attagene TRANS-FACTORIAL Multi-Species (XSP1) HepG2 Assay for zebrafish Estrogen Receptor (ESR1) (AID 2283772). An outline of the steps:
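Reporter mRNA induction, gauged via RT-PCR/capillary electrophoresis fluorescence relative to DMSO controls, in HepG2 cells transiently carrying GAL4-UAS reporter units; 24 h dosing.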

For assay [9], the system named is zebrafish Estrogen Receptor (ESR2B), gene 317733. Description: ATG_zfER2b_XSP1: Attagene TRANS-FACTORIAL Multi-Species (XSP1) HepG2 Assay for zebrafish Estrogen Receptor (ESR2B) (AID 2283773). An outline of the steps:
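Human hepatoma HepG2, transiently transfected with multi-reporter units; exogenous zebrafish ESR2B-Gal4 activity measured. Exposure 24 h alongside 3 nM 6-alpha-fluorotestosterone to partly stimulate AR.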

Assay [10] relates to frog Estrogen Receptor (ESR2), gene 100174814. Description: ATG_frER2_XSP1: Attagene TRANS-FACTORIAL Multi-Species (XSP1) HepG2 Assay for frog Estrogen Receptor (ESR2) (AID 2283774). Summed up:
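Multiplexed TRANS-format reporter assay in human hepatoma HepG2: chimeric nuclear receptor-Gal4 activity reported as mRNA induction at 24 h, detected by fluorescent RT-PCR products on capillary electrophoresis and fitted upward from DMSO baseline.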

For assay [11], the system named is frog Estrogen Receptor (ESR1), gene 398734. As to the kind of experiment: ATG_frER1_XSP1: Attagene TRANS-FACTORIAL Multi-Species (XSP1) HepG2 Assay for frog Estrogen Receptor (ESR1) (AID 2283777). Summed up: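 After transient transfection and 24 h compound treatment, total RNA from HepG2 cells was reverse-transcribed, amplified, FAM-labeled and resolved by capillary electrophoresis. Signal increases were fitted against DMSO controls.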

The test system of assay [12] is zebrafish Estrogen Receptor (ESR2A), gene 317734. Description: ATG_zfER2a_XSP1: Attagene TRANS-FACTORIAL Multi-Species (XSP1) HepG2 Assay for zebrafish Estrogen Receptor (ESR2A) (AID 2283778). Summed up: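 Gain-of-signal reporter transcription readout from GAL4-UAS units in transiently transfected HepG2 cells, 24 h exposure, 3 nM 6-alpha-fluorotestosterone co-present. Detection by RT-PCR with capillary electrophoresis fluorescence.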

For assay [13], the target named is chicken Estrogen Receptor (ESR1), ESR1 (gene 396099) (UniProt P06212). As to the kind of experiment: ATG_chERa_XSP1: Attagene TRANS-FACTORIAL Multi-Species (XSP1) HepG2 Assay for chicken Estrogen Receptor (ESR1) (AID 2283779). Summed up:
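Gain-of-signal reporter transcription, relative to DMSO, was scored in transiently transfected HepG2 cells after a 24 h dose. Fluorescence intensity of amplified, digested reporter cDNA fragments served as the endpoint.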

Results filed as inconclusive are left out. Active and inactive are the calls of the source. The calls were made as follows, unless noted: active = hit-call score of the fitted dose curve at least 0.9, where 1 is the maximum; inconclusive = response in the unintended direction; inactive = score below 0.9.

Luciferin 4-monooxygenase (Photinus pyralis), sequence (P08659 whole entry, looked up): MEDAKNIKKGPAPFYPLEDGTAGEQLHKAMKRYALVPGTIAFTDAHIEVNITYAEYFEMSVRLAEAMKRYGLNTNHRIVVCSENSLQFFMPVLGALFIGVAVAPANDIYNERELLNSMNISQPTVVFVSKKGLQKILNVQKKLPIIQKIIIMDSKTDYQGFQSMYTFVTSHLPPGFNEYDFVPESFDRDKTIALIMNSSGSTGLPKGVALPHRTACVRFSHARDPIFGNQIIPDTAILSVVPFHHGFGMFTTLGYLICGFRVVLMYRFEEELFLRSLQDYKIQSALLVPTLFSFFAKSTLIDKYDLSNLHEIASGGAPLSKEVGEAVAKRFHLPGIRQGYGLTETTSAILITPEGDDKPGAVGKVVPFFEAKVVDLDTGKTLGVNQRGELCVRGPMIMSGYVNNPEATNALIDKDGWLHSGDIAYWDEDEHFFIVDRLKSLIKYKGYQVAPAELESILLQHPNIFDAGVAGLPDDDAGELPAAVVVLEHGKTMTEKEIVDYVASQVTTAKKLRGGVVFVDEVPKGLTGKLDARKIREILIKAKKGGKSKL
zebrafish Estrogen Receptor (ESR1), esr1 (gene 259252), sequence (P57717 whole entry, looked up, the tested form may be a part): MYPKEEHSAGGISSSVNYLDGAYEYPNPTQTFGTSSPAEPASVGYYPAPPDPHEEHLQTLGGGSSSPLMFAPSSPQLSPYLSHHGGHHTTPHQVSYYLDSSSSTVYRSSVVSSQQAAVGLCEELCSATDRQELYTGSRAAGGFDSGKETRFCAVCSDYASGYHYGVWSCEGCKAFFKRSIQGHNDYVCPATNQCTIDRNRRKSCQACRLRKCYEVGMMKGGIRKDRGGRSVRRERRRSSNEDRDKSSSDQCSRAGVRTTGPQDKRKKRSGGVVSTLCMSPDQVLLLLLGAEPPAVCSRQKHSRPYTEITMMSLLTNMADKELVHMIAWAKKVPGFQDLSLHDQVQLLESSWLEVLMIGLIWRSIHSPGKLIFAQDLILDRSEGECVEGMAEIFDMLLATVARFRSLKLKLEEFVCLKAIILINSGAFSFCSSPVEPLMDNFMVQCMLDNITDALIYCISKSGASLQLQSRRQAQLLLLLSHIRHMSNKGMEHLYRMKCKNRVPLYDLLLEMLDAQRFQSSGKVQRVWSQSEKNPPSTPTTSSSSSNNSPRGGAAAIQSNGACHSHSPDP
chicken Estrogen Receptor (ESR1), ESR1 (gene 396099), sequence (P06212 whole entry, looked up, the tested form may be a part): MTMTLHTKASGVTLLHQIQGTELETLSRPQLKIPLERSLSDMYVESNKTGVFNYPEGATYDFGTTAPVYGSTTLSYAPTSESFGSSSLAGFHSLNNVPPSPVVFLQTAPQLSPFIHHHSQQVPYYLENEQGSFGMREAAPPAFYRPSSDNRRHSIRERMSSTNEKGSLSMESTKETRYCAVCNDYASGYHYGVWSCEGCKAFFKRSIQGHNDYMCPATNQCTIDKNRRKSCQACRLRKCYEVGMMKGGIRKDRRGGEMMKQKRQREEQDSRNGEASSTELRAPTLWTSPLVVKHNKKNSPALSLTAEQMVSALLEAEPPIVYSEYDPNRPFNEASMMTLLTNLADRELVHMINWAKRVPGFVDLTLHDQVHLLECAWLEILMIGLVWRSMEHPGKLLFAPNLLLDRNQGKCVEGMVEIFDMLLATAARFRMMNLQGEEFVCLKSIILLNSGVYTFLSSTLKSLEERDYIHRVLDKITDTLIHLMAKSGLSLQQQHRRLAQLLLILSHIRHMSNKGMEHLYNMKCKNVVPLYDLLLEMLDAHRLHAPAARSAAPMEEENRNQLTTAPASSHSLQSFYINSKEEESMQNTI

With `CCCCCCCCCCCCCCCS(=O)(=O)Oc1ccccc1`, the compound was classed as inactive in assay [1], in [2], in assay [3] and in assay [4].
With `CN1CCC[C@H]1c1cccnc1`, the compound was called inactive in [1], in assay [2], in assay [3] and in assay [4].
Take `CC1=C(/C=C/C(C)=C/C=C/C(C)=C/C(=O)O)C(C)(C)CCC1`: the AC50 in assay [1] was 1.21 µM (active); in [2], 0.34 µM (active); in assay [4], 78.6 µM (active). Also, the result in assay [5] was inactive.
As for `CCc1nn(C2CCCCC2)c2cc(C3(C#N)CCC(C(=O)O)CC3)ccc12` (configuration not stated), the outcome in [1] and in assay [4] was inactive. Further, the AC50 in [2] was 0.421 µM (active).
Consider `CCCCCCCCC(=O)O`, for which the outcome in [1], in [2], in assay [3] and in assay [4] was inactive.
Regarding `c1ccc2c(c1)Cc1ccccc1-2`, the compound was called inactive in assay [1], in assay [2], in [3] and in assay [4].
Consider `Nc1cccc2c(N)cccc12`, for which the compound was classed as inactive in assay [1] and in assay [2]. Besides, the AC50 in [5] was 10.6 µM (active).
As to `CCN(CC)CCNc1ccc(CNC=O)c2sc3ccc(OC)cc3c(=O)c12`, the result in [2] and in [5] was inactive. Further, the values for the AC50 in assay [3] and in [4] were 7.1 µM (active) and 5.35 µM (active), respectively.
As for `NC(=O)N(O)[C@@H]1C=C[C@H](Oc2cccc(Oc3ccc(F)cc3)c2)C1`, the call in assay [1] and in assay [2] was inactive. The AC50 in [5] is 16.7 µM (active); in [3] it was 40.8 µM (active); in [4], 25 µM (active).
Take `CC(C)(C)c1cccc(C(C)(C)C)c1O`: the outcome in assay [2], in assay [5], in assay [3] and in [4] was inactive.
With `CC[C@H](c1ccc(O)cc1)[C@@H](CC)c1ccc(O)cc1`, the compound was called inactive in [2], in assay [5], in [6] and in [7]. Besides, the AC50 in assay [8] was 0.000114 µM (active); in [9] it was 65.7 pM (active); in [10], 0.000101 µM (active); in [3], 10.7 µM (active); in assay [4], 10.1 µM (active); in [11], 76.4 pM (active). In addition, the AC50 is 55.2 pM (active) in [12] and 20.7 pM (active) in [13].
With `COC(=O)CCCCC(=O)OC`, the call in [1], in [2], in [3] and in assay [4] was inactive.
As for `C#C[C@]1(O)CC[C@H]2[C@@H]3CCC4=CC(=O)CC[C@@H]4[C@H]3CC[C@@]21C`, the AC50 in assay [1] was 2.31 µM (active). For the same compound, the call in assay [2] was inactive.
Regarding `COc1ccc([N+](=O)[O-])cc1N`, the outcome in [1], in [2], in [5] and in assay [3] was inactive. Moreover, the AC50 in assay [4] was 27.3 µM (active).

The AC50 is the concentration at which the activity in the assay is half-maximal.
